Experimental data taken from the supplement of paper PMC9399229.
Structures can show the parent of a compound that is named as a salt. Whole data set: some 1,900 compounds, median “relative cell viability (CellTiter-Glo), compound plus cabozantinib, relative to the cabozantinib arm (arm median 1.05; reference not stated)” near 1.1, cut for the lowest 2% near 0.15. The list comes from a sample in which the lowest values are over-represented; it also holds similar structures and randomly drawn compounds.

tested on: Hep3B; test: relative cell viability (CellTiter-Glo), compound plus cabozantinib, relative to the cabozantinib arm (arm median 1.05; reference not stated) (fraction); higher = more viable cells (less growth inhibition); conditions: cabozantinib 2 µM; 4 days

Going from `O=C(O)CC1CC(c2ccccc2)=NO1` (configuration not stated) to `O=C(O)c1ccccc1` [Benzoic Acid], the relative cell viability rises from 1.1 to 1.12.

Going from `CC(C(O)c1ccc(O)cc1)N1CCC(Cc2ccccc2)CC1` (configuration not stated) [Ifenprodil Tartrate] to `CC(C)[C@H](C(=O)Nc1ccc(C(=O)NO)cc1)c1ccccc1`, the relative cell viability falls from 1.13 to 0.142.

First: CS(=O)(=O)CCNCc1ccc(-c2ccc3ncnc(Nc4ccc(OCc5cccc(F)c5)c(Cl)c4)c3c2)o1 [Lapatinib]
Second: Cc1cc(F)c(Nc2ncnc3cc(OCc4ccccc4)ccc23)cc1O
The relative cell viability of the first is lower: 0.971 for the first, 1.05 for the second.

Compared with `CS(=O)(=O)CCNCc1ccc(-c2ccc3ncnc(Nc4ccc(OCc5cccc(F)c5)c(Cl)c4)c3c2)o1`, `CNCc1ccc(C)c(NC(=O)c2ccc(Nc3nc(-c4ccccc4)c4ccccc4n3)cc2)c1` is lower in relative cell viability: 1.03 for the first, 0.858 for the second.

Compared with `CCS(=O)(=O)Nc1ccc2c(c1)/C(=C(/Nc1ccc(CN3CCCCC3)cc1)c1ccccc1)C(=O)N2` [Hesperadin], `COC(=O)c1ccc2c(c1)NC(=O)/C2=C(\Nc1ccc(N(C)C(=O)CN2CCN(C)CC2)cc1)c1ccccc1` [Nintedanib (BIBF 1120)] is higher in relative cell viability: 0.123 for the first, 0.806 for the second.

Compared with `CN(C)Cc1cccc(N/C(=C2\C(=O)Nc3cc(C(N)=O)ccc32)c2ccccc2)c1`, `CCCCN(Cc1ccc(C(=O)NO)cc1)C(=O)Nc1ccccc1` [Nexturastat A] is higher in relative cell viability: 0.924 for the first, 0.953 for the second.

Compared with `O=C1NCC2(CCN(CCc3ccccc3)CC2)O1` [Fenspiride HCl], `CC(C)[C@H]1CC[C@H](C(=O)N[C@H](Cc2ccccc2)C(=O)O)CC1` [Nateglinide] is lower in relative cell viability: 1.16 for the first, 1.13 for the second.

Compared with `CC(=O)Nc1ccc(C(=O)Nc2ccccc2N)cc1` [CI994 (Tacedinaline)], `O=C(Nc1ccccc1)c1ccccc1O` [Salicylanilide] is lower in relative cell viability: 1.14 for the first, 1.1 for the second.

Compared with `CC(C(=O)O)c1ccc2c(c1)Cc1cccnc1O2` (configuration not stated) [Pranoprofen], `CC(C(=O)O)c1ccc2c(c1)CC(=O)c1ccccc1S2` (configuration not stated) [Zaltoprofen] is higher in relative cell viability: 1 for the first, 1.17 for the second.

Going from `CCOc1cc(N2CCC(O)CC2)ccc1Nc1ncc2c(n1)N(C)c1ccccc1C(=O)N2C` to `CCOc1cc(C(=O)N2CCC(N3CCN(C)CC3)CC2)ccc1Nc1ncc2c(n1)N(C1CCCC1)c1ccccc1C(=O)N2C`, the relative cell viability falls from 1.09 to 0.703.

Going from `CNC(=O)c1ccccc1Nc1nc(Nc2ccc(N3CCOCC3)cc2OC)ncc1Cl` to `CNC(=O)c1ccccc1Nc1cc(Nc2ccc(N3CCOCC3)cc2OC)ncc1C(F)(F)F`, the relative cell viability rises from 0.155 to 1.05.

First: COc1cc(N2CCC(N)CC2)ccc1Nc1ncc(Cl)c(-c2c[nH]c3ccccc23)n1
Second: COc1cc(-c2cc(-c3ccc(N4CCNCC4)cc3)cnc2C)cc(OC)c1OC
The relative cell viability of the first is lower: 0.119 for the first, 1.01 for the second.

Going from `CC/C(=C(/CC)c1ccc(O)cc1)c1ccc(O)cc1` [Diethylstilbestrol] to `CC[C@H](c1ccc(O)cc1)[C@@H](CC)c1ccc(O)cc1` [Hexestrol], the relative cell viability falls from 1.21 to 1.19.

First: CCCCNc1ncc(C(=O)NCc2ccc(-n3ccnc3)cc2)c(NC2CCC(O)CC2)n1 (configuration not stated)
Second: CN1CCN(CCCNc2ncc(Cl)c(-c3cc4c(C(=O)NC5CC5)cccc4s3)n2)CC1
The relative cell viability of the first is lower: 0.996 for the first, 1.1 for the second.

Going from `Cc1cc(C#N)cc(C)c1Oc1nc(Nc2ccc(C#N)cc2)nc(N)c1Br` [Etravirine (TMC125)] to `CSc1cccc(Nc2ncc3cc(-c4c(Cl)cccc4Cl)c(=O)n(C)c3n2)c1`, the relative cell viability falls from 1.23 to 0.748.

Going from `c1cc(-c2cnn3cc(-c4ccc(N5CCNCC5)cc4)cnc23)c2cccnc2c1` to `COc1ccc(-c2cnc3c(-c4cccc5ncccc45)cnn3c2)cc1`, the relative cell viability rises from 0.148 to 1.08.

First: CS(=O)(=O)N1CCc2c(-c3cnc(N)nc3)nc(N3CCOCC3)nc21
Second: Cc1coc2c1C(=O)C(=O)c1c-2ccc2c1CCCC2(C)C [Tanshinone IIA]
The relative cell viability of the first is lower: 0.228 for the first, 0.985 for the second.

Going from `CCCCCCCCCCCC[N+](C)(C)CCOc1ccccc1` [Domiphen Bromide] to `CN(C)CCOc1ccc(/C(=C(/CCCl)c2ccccc2)c2ccccc2)cc1` [Toremifene Citrate], the relative cell viability rises from 1.02 to 1.06.

Going from `Cc1[nH]c2ccccc2c1CCNC(=O)c1cccs1` to `Cc1[nH]c2ccccc2c1CCNCc1ccc(/C=C/C(=O)NO)cc1` [Panobinostat (LBH589)], the relative cell viability falls from 1.18 to 0.108.

Compared with `Cc1ccc([N+](=O)[O-])cc1S(=O)(=O)N(C)/N=C/c1cnc2ccc(Br)cn12`, `Cc1ccc(S(=O)(=O)n2c(N)nc3ccccc32)cc1` [ML130 (Nodinitib-1)] is higher in relative cell viability: 0.113 for the first, 1.2 for the second.

Compared with `CCN(CC)C(=S)SSC(=S)N(CC)CC` [Disulfiram], `CCOCC(O)COc1ccc(NC(=O)CC[S+](C)C)cc1` (configuration not stated) [Suplatast Tosylate] is higher in relative cell viability: 0.0898 for the first, 1 for the second.

First: Oc1ncnc2[nH]ncc12 [Allopurinol]
Second: Nc1nc(O)c2ncn(CCC(CO)CO)c2n1 [Penciclovir]
The relative cell viability of the first is lower: 0.992 for the first, 1.08 for the second.

First: CC(C)(C)c1nc(-c2cccc(NS(=O)(=O)c3c(F)cccc3F)c2F)c(-c2ccnc(N)n2)s1
Second: Cc1cccc(-c2[nH]c(CNc3ccccc3F)nc2-c2ccc3ncnn3c2)n1
The relative cell viability of the first is lower: 0.993 for the first, 1.1 for the second.

Going from `CC(C)N(CCCNC(=O)Nc1ccc(C(C)(C)C)cc1)C[C@H]1O[C@@H](n2ccc3c(N)ncnc32)[C@H](O)[C@@H]1O` to `CC1(C)CNc2cc(NC(=O)c3cccnc3NCc3ccncc3)ccc21` [Motesanib Diphosphate (AMG-706)], the relative cell viability rises from 1.07 to 1.09.

First: O=C1c2c(O)cc(O)cc2O[C@H](c2cc(O)c(O)c(O)c2)[C@H]1O [Dihydromyricetin]
Second: C[C@H]1CO[C@@H]2Cn3cc(C(=O)NCc4ccc(F)cc4F)c(=O)c(O)c3C(=O)N12
The relative cell viability of the first is lower: 0.985 for the first, 1.1 for the second.

First: CC(C)[C@H](O)C(=O)N[C@@H](C)C(=O)N[C@@H]1C(=O)N(C)CCc2ccccc21
Second: CC(C)C[C@H](NC(=O)[C@H](Cc1ccccc1)NC(=O)c1cnccn1)B(O)O [Bortezomib (PS-341)]
The relative cell viability of the first is higher: 1.01 for the first, 0.396 for the second.

Going from `CCN(c1cc(-c2ccc(CN3CCOCC3)cc2)cc(C(=O)NCc2c(C)cc(C)[nH]c2=O)c1C)C1CCOCC1` to `CCc1c(C(=O)NCCc2ccc(N3CCCCC3)cc2)[nH]c2ccc(Cl)cc12`, the relative cell viability rises from 0.911 to 0.997.

First: CCNC(=O)CCC/C=C\C[C@@H]1[C@@H](/C=C/[C@@H](O)CCc2ccccc2)[C@H](O)C[C@@H]1O [Bimatoprost]
Second: O=C(O)CCNC(=O)c1ccccc1 [Betamipron]
The relative cell viability of the first is higher: 1.16 for the first, 0.99 for the second.

Going from `Cc1noc(NS(=O)(=O)c2ccc(N)cc2)c1C` [Sulfisoxazole] to `Cc1ccc2c(=O)c3cccc(CC(=O)O)c3oc2c1C` [DMXAA (Vadimezan)], the relative cell viability rises from 1.01 to 1.17.

Compared with `CCOc1nc2cccc(C(=O)OCc3oc(=O)oc3C)c2n1Cc1ccc(-c2ccccc2-c2noc(=O)[nH]2)cc1` [Azilsartan Medoxomil], `COc1nc(-c2ccc3c(c2)OCO3)n(-c2ccc(NC(=O)CSc3ccccc3)cc2)n1` [SecinH3] is higher in relative cell viability: 1.22 for the first, 1.24 for the second.

Compared with `O=C(Nc1ncc(SCCN2CCCC2)s1)[C@]1(c2ccc(S(=O)(=O)C3CC3)cc2)C[C@H]1C1CCCCC1`, `Cc1c(-c2ccc(O)cc2)n(Cc2ccc(OCCN3CCCCCC3)cc2)c2ccc(O)cc12` [Bazedoxifene HCl] is lower in relative cell viability: 0.963 for the first, 0.867 for the second.

First: CC(C=CC1(O)C(C)=CC(=O)CC1(C)C)=CC(=O)O (configuration not stated) [Abscisic Acid (Dormin)]
Second: CC(C=CC(=O)NO)=CC(C)C(=O)c1ccc(N(C)C)cc1 (configuration not stated) [Trichostatin A (TSA)]
The relative cell viability of the first is higher: 1.08 for the first, 0.165 for the second.

First: O=c1c2ccccc2oc2ccccc12 [Xanthone]
Second: O=C(Nc1cccc(Cl)c1)c1ccccn1
The relative cell viability of the first is higher: 1.08 for the first, 1.02 for the second.

Compared with `O=NO` [Sodium Nitrite], `C[C@@H]1CC(=O)NN=C1c1ccc(NN=C(C#N)C#N)cc1` [Levosimendan] is higher in relative cell viability: 1.09 for the first, 1.15 for the second.

Compared with `CC(C)(C#N)c1cc(Cn2cncn2)cc(C(C)(C)C#N)c1` [Anastrozole], `O=C(Nc1cc(C(F)(F)F)cc(C(F)(F)F)c1)c1cc(Cl)ccc1O` is lower in relative cell viability: 1.1 for the first, 0.122 for the second.

First: C/C(O)=C(\C#N)C(=O)Nc1ccc(C(F)(F)F)cc1 [Teriflunomide]
Second: CC(ONC(=O)c1cc(C(F)(F)F)cc(C(F)(F)F)c1)C(=O)Nc1ccc(Cl)cc1 (configuration not stated)
The relative cell viability of the first is lower: 0.922 for the first, 1.15 for the second.

Compared with `OCC(CO)N[C@H]1C[C@](O)(CO)[C@@H](O)[C@H](O)[C@H]1O` [Voglibose], `C[C@H](CCC(=O)O)[C@H]1CC[C@H]2[C@@H]3C[C@H](O)[C@@H]4C[C@H](O)CC[C@]4(C)[C@H]3CC[C@]12C` [Hyodeoxycholic acid (HDCA)] is lower in relative cell viability: 1.28 for the first, 1.11 for the second.

First: O=C(O)Cc1cccc(OCCCN(Cc2cccc(C(F)(F)F)c2Cl)CC(c2ccccc2)c2ccccc2)c1
Second: CC(C)N(CC[C@H](c1ccccc1)c1cc(CO)ccc1O)C(C)C
The relative cell viability of the first is higher: 1.15 for the first, 1.1 for the second.

Going from `CCOC(=O)c1ccc(N2NC(=O)C(=Cc3ccc([N+](=O)[O-])o3)C2=O)cc1` to `Cc1ccc(NC(=O)C2(c3ccc4c(c3)OC(F)(F)O4)CC2)nc1-c1cccc(C(=O)O)c1` [VX-809 (Lumacaftor)], the relative cell viability falls from 1.02 to 0.168.

Going from `C=CC(=O)Nc1cccc(Nc2nc(Nc3ccc(NC4CN(CCF)C4)cc3OC)ncc2C(F)(F)F)c1` to `O=c1cc(CN2CCOCC2)occ1OCCCCCSc1ccnc2cc(C(F)(F)F)ccc12`, the relative cell viability rises from 0.885 to 1.13.

Going from `O=C(c1cccc(Cl)c1F)N1CCN(Cc2cccc(Nc3nccs3)n2)CC1` to `NC1(Cc2ccc(Cl)cc2)CCN(c2ncnc3[nH]ccc23)CC1`, the relative cell viability falls from 1.06 to 0.989.

First: Clc1ccc(NN=C(c2ccccc2)c2ccccn2)nc1
Second: CN(NC(=O)CC(=O)NN(C)C(=S)c1ccccc1)C(=S)c1ccccc1 [Elesclomol (STA-4783)]
The relative cell viability of the first is higher: 0.087 for the first, 0.00669 for the second.

Compared with `COC(=O)[C@H](CCSC)NC(=O)c1ccc(NC[C@@H](N)CS)cc1-c1ccccc1`, `Nc1nc(N)c2nc(-c3cccc(O)c3)c(-c3cccc(O)c3)nc2n1` is lower in relative cell viability: 1.16 for the first, 0.944 for the second.

In the case of `COc1ccc(C(=O)Nc2sc3c(c2C(N)=O)CCCC3)cc1OC`, the relative cell viability is reported as 1.03.
